Results filed as inconclusive are left out. The source made the active and inactive calls. Rule for the calls: active = hit-call score of the fitted dose curve at least 0.9, where 1 is the maximum; inconclusive = response in the unintended direction; inactive = score below 0.9.
These molecules were tested on Cytochrome P450 2C19 (Homo sapiens) (UniProt P33261) (assay: CLD_CYP2C19_6hr: CellzDirect (CLD) Gene Expression Assay for xenobiotic metabolism (CYP2C19) at 6 hours (AID 2283678)).
Experimental: CLD_6hr is a cell-based, multiplexed-readout assay that uses hepatocyte, a human liver primary cell, with measurements taken at 6 hours after chemical dosing in a 96-well plate.CLD_CYP2C19_6hr is one of 16 assay component(s) measured or calculated from the CLD_6hr assay. It is designed to make measurements of mRNA induction, a form of inducible reporter, as detected with chemiluminescence signals by Quantitative Nuclease Protection Assay (qNPA) technology.Data from the assay component CLD_CYP2C19_6hr was analyzed at the endpoint, CLD_CYP2C19_6hr, in the positive analysis fitting direction relative to DMSO as the negative control and baseline of activity. Using a type of inducible reporter, gain-of-signal activity can be used to understand changes in the reporter gene as they relate to the gene CYP2C19. Furthermore, this assay endpoint can be referred to as a primary readout. To generalize the intended target to other relatable targets, this assay endpoint is annotated to the cyp intended target family, where subfamily is xenobiotic metabolism.
Human hepatocyte cultures were treated daily for two consecutive days with fresh dosing solutions containing appropriate concentrations of the 320 ToxCast chemicals (chemical identities were blinded to CellzDirect and other ToxCast collaborators), vehicle control (0.2% DMSO), and positive control inducers as summarized in Table 1. Due to the large number of treatment groups and chemicals examined, the ToxCast chemicals were divided into two groups (spanning two independent cultures of hepatocytes from separate donor preparations (Hu778: ToxCast plates 1 and 2; Hu776: ToxCast plates 3 and 4). Each preparation of human hepatocyte cultures was treated with respective vehicle control, medium only control, set of six positive controls/reference chemicals for the five hepatic receptor pathways, and a subset of eight of the ToxCast chemicals (indoxacarb, pyrithiobac-sodium, norflurazon, cyhalofop-butyl, methomyl, thiram, acetochlor, and propiconazole). These replicate data, coupled with internal replicates designed within the blinded ToxCast chemical library, provided additional data to evaluate interindividual differences between hepatocyte preparations and their potential impact on chemical profiles.Cell morphology and integrity were evaluated using phase-contrast microscopy as an indicator of hepatocyte cell health (Tyson & Green, 1987). Cultures for each treatment group (i.e., media, vehicle [0.2% DMSO], positive control inducers [multiple concentrations], and the ToxCast chemicals [multiple concentrations]) were observed and cell morphology was assessed relative to vehicle control cultures at each harvest time point (0, 6, 24, or 48 h). […] Images were evaluated at the conclusion of the study to assess changes in cell integrity and account for the effects of chemical exposure on uncharacteristic changes in concentration-dependent gene expression profiles. The results from these determinations of apparent cytotoxicity were annotated (yes/no) alongside the corresponding qNPA data for reference.At the conclusion of each treatment period, hepatocyte cultures (96-well) were washed with 1 volume of HBSS, lysed by addition of 25 ul ArrayPlate lysis buffer (HTG, Tucson, AZ), and 70 ul/well of Denaturation Oil, denatured by incubation at 95C for 10 min, and frozen at approximately -70C until analysis by nuclease protection assay (qNPA) (Roberts et al., 2007). For qNPA analysis, cell lysates were thawed at 50C for approximately 30 min, qNPA probes were added, and samples were incubated at 95C for 10 min to begin the detection process by denaturing the target RNA, dissociating the duplexes and secondary structure hybridization. At the conclusion of the hybridization period, S1 nuclease reagent was added to each sample to digest all nonprotected nucleotides at 50C for 60-90 min. […]

Chain of Cytochrome P450 2C19 (Homo sapiens) (P33261 whole entry, looked up): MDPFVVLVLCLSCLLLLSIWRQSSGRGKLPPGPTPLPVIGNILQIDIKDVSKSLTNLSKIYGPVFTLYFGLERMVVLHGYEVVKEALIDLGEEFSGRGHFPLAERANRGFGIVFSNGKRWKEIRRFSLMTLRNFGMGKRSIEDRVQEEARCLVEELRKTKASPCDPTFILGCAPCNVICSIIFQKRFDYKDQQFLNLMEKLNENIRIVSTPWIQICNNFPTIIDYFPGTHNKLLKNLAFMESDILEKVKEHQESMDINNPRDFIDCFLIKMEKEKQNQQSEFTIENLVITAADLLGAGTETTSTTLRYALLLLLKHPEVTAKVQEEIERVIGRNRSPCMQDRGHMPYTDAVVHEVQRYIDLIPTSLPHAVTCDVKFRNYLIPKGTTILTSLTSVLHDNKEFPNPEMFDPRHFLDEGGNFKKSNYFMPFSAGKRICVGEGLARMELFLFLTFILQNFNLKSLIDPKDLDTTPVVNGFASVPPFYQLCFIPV

| SMILES | outcome |
| --- | --- |
| CC(C)N1C(=O)c2ccccc2NS1(=O)=O | inactive |
| C=C(C)CN(CC)c1c([N+](=O)[O-])cc(C(F)(F)F)cc1[N+](=O)[O-] | inactive |
| CCCCC(C#N)(Cn1cncn1)c1ccc(Cl)cc1 (stereo not given) | inactive |
| CN=C=S | inactive |
| CCOc1nc(F)cc2nc(S(=O)(=O)Nc3c(Cl)cccc3Cl)nn12 | inactive |
| COC(=O)NS(=O)(=O)c1ccc(N)cc1 | inactive |
| COC(=O)NC(=S)Nc1ccccc1NC(=S)NC(=O)OC | inactive |
| Nc1c(Cl)c(Cl)nc(C(=O)O)c1Cl | inactive |
| CC1(C)CON(Cc2ccccc2Cl)C1=O | inactive |
| CC(C)C1(C)N=C(c2ncccc2C(=O)O)NC1=O (stereo not given) | inactive |
| CCNC(=O)NC(=O)C(C#N)=NOC | inactive |
| COC(=O)c1c(C(F)F)nc(C(F)(F)F)c(C2=NCCS2)c1CC(C)C | inactive |
| COP(=O)(OC)O/C(C)=C/C(=O)N(C)C | inactive |
| CC1(C)CCC(=Cc2ccc(Cl)cc2)C1(O)Cn1cncn1 (stereo not given) | inactive |
| O=c1n(Cl)c(=O)n(Cl)c(=O)n1Cl | inactive |
| CCOC(=O)C(C)OC(=O)c1cc(Oc2ccc(C(F)(F)F)cc2Cl)ccc1[N+](=O)[O-] (stereo not given) | inactive |
| COP(=S)(OC)Oc1ccc([N+](=O)[O-])c(C)c1 | inactive |
| N#CN=C1SCCN1Cc1ccc(Cl)nc1 | inactive |

| SMILES | outcome |
| --- | --- |
| CS(=O)(=O)c1cc(C(F)(F)F)ccc1C(=O)c1cnoc1C1CC1 | inactive |
| CNC(=O)N(C)c1nnc(C(C)(C)C)s1 | inactive |
| O=C(Nc1ccccc1-c1ccc(Cl)cc1)c1cccnc1Cl | inactive |
| CC(C)(C)C(=O)C(Oc1ccc(Cl)cc1)n1cncn1 (stereo not given) | inactive |
| N#Cc1c(Cl)cccc1Cl | inactive |
| COc1cc(OC)nc(NC(=O)NS(=O)(=O)c2ncccc2OCC(F)(F)F)n1 | inactive |
| CC(C)Oc1cccc(NC(=O)c2ccccc2C(F)(F)F)c1 | inactive |
| OC(c1ccc(Cl)cc1)(c1ccc(Cl)cc1)C(Cl)(Cl)Cl | inactive |
| CC(C)=CC1C(C(=O)OCc2coc(Cc3ccccc3)c2)C1(C)C (stereo not given) | inactive |
| CCOc1nc(C(Cl)(Cl)Cl)ns1 | inactive |
| Cc1ccc(N=CN(C)C=Nc2ccc(C)cc2C)c(C)c1 | inactive |
| CSC(=O)c1c(C(F)F)nc(C(F)(F)F)c(C(=O)SC)c1CC(C)C | inactive |
| O=C(O)c1c(Cl)ccc2cc(Cl)cnc12 | inactive |
| Clc1cccc(C(Cl)(Cl)Cl)n1 | inactive |
| COCC(=O)N(c1c(C)cccc1C)C(C)C(=O)OC (stereo not given) | inactive |
| COCc1cnc(C2=NC(C)(C(C)C)C(=O)N2)c(C(=O)O)c1 (stereo not given) | inactive |
| CCOP(=O)(OCC)Oc1nc(Cl)c(Cl)cc1Cl | inactive |

From PubChem BioAssay (EPA / NIEHS)
